High-throughput results: PubChem, several laboratories
Calb FLC = affects C. albicans growth with fluconazole. C. albicans CaCi-2 (fluconazole-resistant clinical isolate) + fluconazole, Alamar Blue growth, 48 h. growth inhibition, % (test concentration not listed). 300,000 compounds, 0.57% hits. AID 1979;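 active = growth inhibition above about 58% in most replicates, limit read from the data, passing the limit was not always enough; inconclusive = exactly half the replicates above a set limit; inactive = most replicates below a set limit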;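 also: all wells also contain fluconazole at 8 µg/ml as a sub-toxic cotreatment; 0% = median of DMSO wells and 100% = median of geldanamycin control wells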
CSC inhib = cancer stem cell inhibition; cancer stem cell-like cells viability, luminescence; inhibition, % at 7.5 µM; 300,000 compounds, 1.1% hits; in the data active = inhibition above about 75%; inconclusive = no clear call, values can overlap the other calls; tested in HMLE shEcad cells
MPTP block = inhibitors of mitochondrial permeability transition pore; isolated mouse mitochondria, Ca2+ swelling absorbance, 30 min; inhibition, % at 10 µM; 360,000 compounds, 1.4% hits; AID 602449;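 active = inhibition of 50% or more, scaled per plate between neutral and stimulator controls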;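 also: 0% = DMSO wells given calcium and 100% = 1 mM EGTA wells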
SKKanGAS inh = inhibitors of SKKanGAS S. pyogenes growth in kanamycin (SK-promoter or general growth effect); BacTiter-Glo, 6 h; inhibition, % at 7.5 µM; 300,000 compounds, 1.3% hits; AID 1662;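 active = mean replicate score, as percent of positive control median, at least 50; inconclusive = mean below 50 but one replicate at or above 50; inactive = mean and every replicate below 50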;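 also: strain carries kanamycin resistance gene driven by streptokinase promoter and grows in 40 µg/ml kanamycin; loss of luminescence reflects streptokinase promoter inhibition or plain growth inhibition; 0% = median of DMSO wells and 100% = positive control at its reference dose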
Beta cell apopt = blocks beta cell apoptosis. INS-1E cytokine-induced death, ATP luminescence, 48 h; percent of positive-control rescue, neutral wells zero. protection from apoptosis, % (no concentration beside the values). 300,000 compounds, 0.8% hits;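 active = Every replicate reaches about 75%, or at least half do and their mean reaches it too, limit read from the data; inconclusive = At least half of replicates reach the limit but their mean does not; inactive = Under half of replicates reach the limit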;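 also: 0% = cytokine-treated negative control wells and 100% = positive control rescue; higher means more ATP so stronger rescue from cytokine killing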
Mdm2-MdmX inh = human Mdm2/MdmX binding inhibition; O15151+Q00987; inhibition, % at 8 µM; 330,000 compounds, 3% hits; SaOS-2 split-luciferase Mdm2/MdmX complementation, luminescence;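 active = inhibition of at least 50% at 8 µM in the primary screen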
Mdm2 MdmX conf = human Mdm2/MdmX binding inhibition, confirmed; shares compounds with Mdm2-MdmX inh; luminescent assay; inhibition, % at 8 µM; 10,000 compounds, 55% hits; AID 489028; in the data active = inhibition above about 40%
Full FLuc ctr = inhibits full-length luciferase, flagging false Mdm2/MdmX hits; inhibition, % at 8 µM; shares compounds with Mdm2-MdmX inh; SaOS-2 full-length luciferase counterscreen, luminescence; 6,200 compounds, 77% hits; AID 504607;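 active = mean inhibition at 8 µM reaching about 37%, which flags the compound as non-specific, limit read from the data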;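 also: p53-null SaOS-2 cells with luciferase driven by a doxycycline-inducible promoter; compound on cells about two nights before reading with doxycycline added after day one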
An asterisk follows results filed as active; ? = inconclusive; · = not tested or not shown. The list is not random: actives were taken first. Their share in the collection is about 5.4%.

SMILES	Calb FLC	CSC inhib	MPTP block	SKKanGAS inh	Beta cell apopt	Mdm2-MdmX inh	Mdm2 MdmX conf	others
COc1ccc(-c2cc(C(F)(F)F)nc(S(=O)(=O)CCCC(=O)Nc3cccc(O)c3)n2)cc1OC	25	·	-1	7	·	73*	36
CCOC(=O)c1c(-c2ccc(F)cc2)csc1NC(=O)c1c(-c2ccccc2)noc1C	16	21	3	11	5	85*	50*	Full FLuc ctr=48*
O=C(NNC(=O)C1CCC1)c1cccc(Cl)c1	·	-10	-2	·	-6	20	·
COc1ccc(Cl)cc1NC(=O)Nc1cccc([N+](=O)[O-])c1C	-6	-3	45	11	15	53*	29
Cc1cc(C)cc(C(=O)NCC(=O)NCc2ccc(S(N)(=O)=O)cc2)c1	0	-3	-1	1	-3	·	·
CC(=O)Nc1ccc(NC(=O)CN(c2ccc(C34CC5CC(CC(C5)C3)C4)cc2)S(C)(=O)=O)cc1	-10	10	-2	-4	13	56*	29
Cc1c(C(=O)NN)sc(=S)n1C	-1	1	-1	-8	-14	13	·
Cc1ccc(CNc2ccc3c(c2)ncn3C(C)C)cc1	9	3	3	13	3	-91	·
Fc1ccc(F)c(NC(=S)NCCc2ccccc2)c1	-25	-1	6	10	25	0	·
O=C(/C=C/c1cn(-c2ccccc2)nc1-c1cccnc1)c1ccco1	56	67	2	-10	-5	52*	34
O=c1c2ccccc2nc2n1CCC2	18	5	1	-6	4	2	·
COc1ccc(-c2cc(C(=O)Nc3sc4c(c3C#N)CCCC4)c3ccccc3n2)cc1	·	18	-9	·	-2	·	·
Cc1cc(C)cc(NC(=O)CCn2c(=S)[nH]c3ccccc3c2=O)c1	16	-11	0	3	9	65*	15
NNc1nc2sc3c(c2c(=O)n1Cc1ccccc1)CCC3	23	17	4	12	-4	-6	·
CC(C)C(NS(=O)(=O)c1ccc2c(c1)C(C)(C)C(=O)N2C)C(=O)NCc1ccc(F)cc1 (stereo unspecified)	-6	·	0	4	-6	-10	·
O=C(CCCN1C(=O)/C(=C/c2cccc(Br)c2)SC1=S)Nc1cccnc1	50	-16	-1	19	-9	78*	78*	Full FLuc ctr=63*
CCC(C)(C)C1CCC2(CC1)NC(=O)N(CC(=O)N1CCN(S(=O)(=O)c3cc(C)ccc3C)CC1)C2=O (stereo unspecified)	16	7	1	6	29	82*	37	Full FLuc ctr=89*
CCCCN(C(=S)Nc1ccccc1)C1CCS(=O)(=O)C1 (stereo unspecified)	0	11	-5	-8	-4	14	·
COc1cc(C(=O)N2CCN(c3ccc(C)cc3C)CC2)cc(OC)c1OC	3	60	0	-6	14	58*	47*	Full FLuc ctr=44*
C=C(C)CN(CC)c1nc(N)c2c(N)nc3c(c2c1C#N)CC(=O)N3C12CC3CC(CC(C3)C1)C2	7	19	2	28	56	84*	54*	Full FLuc ctr=41*
O=C(O)c1ccccc1-c1ccccc1C(=O)Nc1ccccc1-c1ccccc1	19	-7	0	0	·	10	·
Cc1cc(NC(=O)/C=C/c2cccc(Cl)c2)n(-c2nc3ccccc3[nH]2)n1	-2	-3	3	17	59	43	·
O=C(N/N=C(\c1ccccc1)c1cccnc1)c1cccc(F)c1	-5	109*	0	95*	108*	99*	80*	Full FLuc ctr=33
Nc1c(N=Nc2cccc(Cl)c2)c(=O)[nH]n1-c1ccccc1	-4	-4	4	-11	1	56*	-51
CCOC(=O)Cn1c(S(=O)(=O)Cc2ccc(F)cc2)nc(-c2ccccc2)c1-c1ccccc1	?	20	0	4	3	79*	56*	Full FLuc ctr=63*
Cc1ccccc1C(=O)c1cccn1CC(=O)NCCN1CCN(c2cccc(C)c2C)CC1	33	22	2	3	11	79*	48*	Full FLuc ctr=59*
